# Reference: PubChem BioAssay AID488975 (Johns Hopkins Ion Channel Center, 2010)
# In all, about 310,000 compounds went through this assay and about 2,600 (0.84%) were called active.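 The calls were made as follows: active = B-score over 3 SD under the library average, and starting fluorescence ratio not unusually high; inactive = the rest.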 The sample as a whole holds a higher share of actives than the screen did.
# Biological target: High affinity choline transporter 1 (Homo sapiens) (UniProt Q9GZV3)
# Assay: inhibits the human high affinity choline transporter (AID 488975);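 as to B-score: choline stimulus applied at its EC90 after an EC20 pre-addition; B-score computed on integrated fluorescence ratio after choline addition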
# Conditions: CHT-expressing cells, membrane potential dye, choline response, at 10 µM; active compounds read low
# Sequence of High affinity choline transporter 1 (Homo sapiens) (Q9GZV3 whole entry, looked up): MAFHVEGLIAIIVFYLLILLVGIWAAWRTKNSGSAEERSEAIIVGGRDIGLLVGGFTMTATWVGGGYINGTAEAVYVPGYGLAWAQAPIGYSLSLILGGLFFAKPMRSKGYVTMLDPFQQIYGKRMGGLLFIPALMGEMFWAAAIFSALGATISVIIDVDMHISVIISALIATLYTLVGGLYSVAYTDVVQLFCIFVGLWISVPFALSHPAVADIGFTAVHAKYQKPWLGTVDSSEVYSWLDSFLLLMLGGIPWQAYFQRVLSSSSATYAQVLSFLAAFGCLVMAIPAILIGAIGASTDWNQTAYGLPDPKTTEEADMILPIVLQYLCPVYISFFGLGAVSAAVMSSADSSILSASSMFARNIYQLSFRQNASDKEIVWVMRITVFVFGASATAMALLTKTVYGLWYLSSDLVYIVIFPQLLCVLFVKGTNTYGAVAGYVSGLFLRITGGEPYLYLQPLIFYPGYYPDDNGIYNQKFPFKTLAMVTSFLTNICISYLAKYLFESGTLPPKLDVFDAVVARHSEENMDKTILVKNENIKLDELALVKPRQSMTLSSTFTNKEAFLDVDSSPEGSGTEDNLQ
row,SMILES,B-score
1,O=C(NCCc1ccc2c(c1)OCCO2)c1cc2ccccc2o1,-5.1 (active)
2,CCN(CC(=O)Nc1c(F)cccc1F)C(=O)C1CCC1,inactive
3,CC1CCC(NC(=O)c2ccc(N3CCCC3=O)cc2)CC1 (configuration not stated),inactive
4,CCN(CC)Cc1c(C(=O)N/N=C/c2cccc(OCc3ccc(F)cc3)c2)nnn1-c1nonc1N,-5.26 (active)
5,CCCNC(=O)c1ccc(N2CCC3(CC2)CC(c2cccc(Br)c2)=NO3)c(NC(=O)c2ccco2)c1,inactive
6,CC(=O)Nc1ccc(NC(=O)CSC2=NS(=O)(=O)c3ccccc3N2)cc1,inactive
7,CCOC(=O)C1(CCOC)CCN(Cc2ccc(C(=O)OC)cc2)CC1,-7.63 (active)
8,CC(=O)N1CCN(C(=O)c2cc(-c3ccc(C)o3)nc3ccccc23)CC1,inactive
9,CNC(=O)/C(=C\C=C\c1ccccc1)NC(=O)c1ccc([N+](=O)[O-])cc1,inactive
10,O=S(=O)(NCCc1csc(-c2ccccc2)n1)c1cccnc1,inactive
11,CCc1noc(C)c1C(=O)Oc1ccc(N(C)S(=O)(=O)c2ccc(C)c(C)c2)cc1,inactive
12,CC1CCN(c2ccc(-c3ccc(NC(=O)c4ccco4)cc3)nn2)CC1,inactive
13,CCOc1ccc(NS(=O)(=O)c2ccc(C(=O)NC3CCN(Cc4ccccc4)CC3)cc2)cc1,inactive
14,COc1ccc(NC(=O)c2sc(N3CCOCC3)nc2-c2ccccc2)c(OC)c1,inactive
15,NC(=O)NCCCC(=O)O,inactive
16,Cc1cccc(C)c1NC(=O)c1ccc(CN2CCc3ccccc3C2)cc1,-5.84 (active)
17,COc1ccc(C(=O)NC(C)c2nccs2)cc1OC1CCN(C(C)C)CC1 (configuration not stated),-5.22 (active)
18,COc1cc(/C=N/NC(=O)c2cc(-c3ccccc3C)nc3ccccc23)cc(OC)c1O,inactive
19,O=C(Nc1ncccc1O)c1ccc(S(=O)(=O)N2CCCCCC2)cc1,inactive
20,CC(Oc1ccc(Br)cc1)C(=O)NCC(c1ccco1)N1CCCCC1 (configuration not stated),inactive
21,CCCCCCCN=C(C)c1ccccc1O,inactive
22,COc1ccc(C(=O)N[C@H](C(=O)NCc2ccccc2)C(C)C)cc1,inactive
23,CCc1ccc(Nc2n[n+](-c3ccccc3)c(-c3cccc(Cl)c3Cl)s2)cc1,inactive
24,O=C(Nc1cc(-c2ccccc2)nn1-c1ccccc1F)c1ccc([N+](=O)[O-])cc1,inactive
25,Cc1ccc(C)c(-c2nnc(NC(=O)CS(=O)(=O)c3ccccc3)o2)c1,inactive

row,SMILES,B-score
1,COCc1c(C(=O)N/N=C\c2cccnc2)nnn1-c1nonc1N,inactive
2,Cc1ccc(C(=O)CN2C(=O)NC3(CCc4ccccc43)C2=O)c(C)c1 (configuration not stated),inactive
3,Nc1c(C(=O)Nc2ccc3c(c2)OCCO3)nnn1Cc1ccccc1,inactive
4,O=C(O)c1ccc(/C=N/NC(=O)c2ccc(Br)cc2)cc1,inactive
5,CCCCOc1ccc(Cl)cc1CSc1nncn1N,-4.96 (active)
6,CN(/N=C/c1ccccc1)C(=S)c1ccccc1,inactive
7,O=C(CCCCCN1C(=O)c2cccc3cccc(c23)C1=O)NCc1ccco1,inactive
8,CCN(Cc1ccccc1)S(=O)(=O)c1cc(C(=O)O)ccc1OC,-5.82 (active)
9,O=C(c1c(F)cccc1Cl)N1CCN(S(=O)(=O)c2ccc3c(c2)OCCCO3)CC1,-5.01 (active)
10,CCC(=O)Nc1nnc(S(=O)(=O)N2CCCc3ccccc32)s1,inactive
11,O=C(Oc1ccc(-c2nnco2)cc1)c1ccc(F)c(S(=O)(=O)N2CCOCC2)c1,inactive
12,CC(C)CN(C(=O)COC(=O)c1ccc(Cl)c(N)c1)c1c(N)n(Cc2ccccc2)c(=O)[nH]c1=O,inactive
13,C#CCOCCOCCOCCNc1nc(N2CCN(C(=O)Cn3cc(CCCCN)nn3)CC2)nc(N2CCN(C(=O)[C@H](CCCCN)n3cc(CCC(=O)O)nn3)CC2)n1,inactive
14,CCC1CCCCN1CCCNC(=O)C1CCC(Cn2c(=O)[nH]c3ccccc3c2=O)CC1 (configuration not stated),inactive
15,COC(=O)[C@]1(C)N[C@H](c2ccc(-c3ccc(Cl)c(Cl)c3)cc2)[C@@H]2C(=O)N(C)C(=O)[C@@H]21,inactive
16,COc1ccc(NC(=O)CN(C)C(=O)c2cccc(S(=O)(=O)N3CCN(c4ccccc4)CC3)c2)cc1,inactive
17,CCN(CC)c1ccc(/C=N/NC(=O)CNC(=O)c2cccnc2)cc1,inactive
18,O=C(NCCC1CCCCN1S(=O)(=O)c1cccs1)C(=O)Nc1ccc(F)cc1F (configuration not stated),inactive
19,CCC(Oc1ccccc1C)C(=O)Nc1ccc(S(=O)(=O)Nc2cc(C)on2)cc1 (configuration not stated),-6.05 (active)
20,Cc1ccc(C)c(OCCC(=O)OCC(=O)NC(=O)NCc2ccccc2)c1,inactive
21,COC(=O)CN1C(=S)N(c2ccccc2)C(=O)C1CC(=O)Nc1ccc(Cl)cc1 (configuration not stated),inactive
22,COc1ccc(C(=O)c2c(C)oc3cc([N+](=O)[O-])c(O)c([N+](=O)[O-])c23)cc1,inactive
23,COc1ccc(-c2cc(C(=O)N/N=C/c3cccnc3)c3ccccc3n2)c(OC)c1,inactive
24,CCCCN(C(=O)CCNC(=O)NC12CC3CC(CC(C3)C1)C2)c1c(N)n(CCCC)c(=O)[nH]c1=O,inactive
25,COc1ccc(C(=O)OCC(=O)c2ccc(Cl)s2)c(OC)c1OC,inactive

row,SMILES,B-score
1,O=c1c(Cl)c(NC2CC2)cnn1-c1ccccc1,inactive
2,Cc1ccc2nc(SCC(=O)Nc3cccc4ccccc34)nc(=O)n2c1,inactive
3,COc1nc(OC)nc(N(C)CCO)n1,-12.4 (active)
4,COc1ccc2c(c1)SC(C)CC2=O (configuration not stated),inactive
5,CCOC(=O)N1CCN(CC(=O)c2c(C)[nH]c3ccccc23)CC1,inactive
6,COc1ccc([C@@H]2[C@@H]3C(=O)N(C(C)(C)C)C(=O)[C@@H]3[C@]3(Cc4ccccc4)C(=O)N(c4cccc(Br)c4)C(=O)N23)cc1,inactive
7,CCOC(=O)C1CCN(c2ncnc3c2oc2ccc(Br)cc23)CC1,inactive
8,Cc1ccc(NNC(=O)c2cccs2)cc1Cl,-4.98 (active)
9,CN(CC(=O)NCc1ccc(Cl)cc1)S(=O)(=O)c1cccs1,inactive
10,O=C(NCC1(N2CCCCC2)CCCCC1)c1ccc(NS(=O)(=O)c2ccc(F)cc2)cc1,inactive
11,CC(C)C[C@H](CO)Nc1nc(N(C)c2cccc(Cl)c2)c2ncn(C(C)C)c2n1,inactive
12,COc1ccc(OC)c(NC(=O)c2cccc(S(=O)(=O)N3CCN(C(C)=O)CC3)c2)c1,inactive
13,CCN1C(=O)[C@H]2[C@@H](c3ccc(-c4ccc(F)cc4)cc3)N[C@@](Cc3ccccc3)(C(=O)OC)[C@H]2C1=O,inactive
14,O=C(Nc1ccc2c(c1)CCC2)c1cccc(S(=O)(=O)N2CCN(c3ccc(F)cc3)CC2)c1,inactive
15,CCc1ccccc1N1CN(Cc2ccco2)CNC1=S,-5.54 (active)
16,CCN(CC(=O)Nc1c(F)cccc1F)C(=O)c1ccc(-c2ccccc2)cc1,inactive
17,CCOC(=O)N1CCN(C(=O)C2CCN(S(=O)(=O)c3cc(Cl)ccc3OCC)CC2)CC1,inactive
18,COCCOC1CCN(C(=O)c2ccc(OC)c(OC3CCN(C(C)C)CC3)c2)CC1,inactive
19,COc1ccc(N(CC(=O)N2CCCCCC2)S(=O)(=O)c2ccccc2)cc1,inactive
20,COc1ccc(OCC(=O)OCCN(C)C)cc1,-11 (active)
21,O=C(CC(Cc1ccccc1)C(=O)O)NCCc1ccc2c(c1)OCO2 (configuration not stated),inactive
22,Cc1ccc(NC(=O)C2CC(=O)N(c3ccc4c(c3)OCCO4)C2)cc1S(=O)(=O)N1CCCCCC1 (configuration not stated),inactive
23,C/C(=N\N=C(N)N)c1ccc(Cl)cc1,-9.9 (active)
24,CCOC(=O)NC(=O)/C(C#N)=C\c1ccccc1,inactive
25,O=C(OCC(=O)c1c[nH]c2ccccc12)c1cccc(O)c1,-7.81 (active)

row,SMILES,B-score
1,Cc1ccc(NNC(=O)c2c(F)cccc2Cl)cc1Cl,inactive
2,CCOC(=O)C1CCN(C(=O)COC(=O)C2CCN(S(=O)(=O)c3ccc4c(c3)OCCO4)CC2)CC1,inactive
3,Cc1ccc([C@@H]2CC=C(C(=O)O)[C@H](c3cccc(Cl)c3)N2S(=O)(=O)c2ccc(C)cc2)cc1,inactive
4,Cc1cccc(N(Cc2ccccc2)C(=O)c2cc(S(=O)(=O)N3CCOCC3)ccc2F)c1,inactive
5,Cc1nc2ccccc2c(=O)n1-c1ccc(F)c(NC(=O)c2cccs2)c1,inactive
6,O=C(NCC(c1cccs1)N1CCOCC1)c1cc(Cl)ccc1[N+](=O)[O-] (configuration not stated),inactive
7,Cc1cc(C(=O)OCC(=O)NCc2ccco2)c(C)n1-c1ccccc1,-10 (active)
8,COc1cccc(CC2(CO)CCCN(Cc3ccc(OC(F)F)cc3)C2)c1 (configuration not stated),inactive
9,CC1CN(S(=O)(=O)c2ccc(C(=O)NN3CCN(C)CC3)cc2)CC(C)O1 (configuration not stated),-5.14 (active)
10,CCN(CC)c1ccc(S(=O)(=O)N2CCCCC2)cc1NC(=O)C1=COCCO1,inactive
11,O=C(CN1CCN(c2ccc(O)cc2)CC1)Nc1cc(S(=O)(=O)N2CCOCC2)ccc1Cl,inactive
12,COc1ccccc1NC(=O)Nc1nc(CC(=O)Nc2ccccc2F)cs1,inactive
13,CCc1ccc(NC(=O)CN2C(=O)COc3ccc(S(=O)(=O)N4CCCC4)cc32)cc1,inactive
14,COc1ccc(S(=O)(=O)N(CC(=O)N/N=C/c2ccc(C(=O)O)cc2)Cc2ccccc2)cc1OC,inactive
15,O=C(COc1ccc(Cl)cc1)N1CCN(c2cccc(C(F)(F)F)c2)CC1,inactive
16,O=C(NC1C2CC3CC(C2)CC1C3)c1ccc(N2CCNCC2)c([N+](=O)[O-])c1 (configuration not stated),-5.53 (active)
17,O=C(O)c1ccc(S(=O)(=O)N2CCC(Cc3ccccc3)CC2)cc1,inactive
18,COc1ccc(C(=O)O)cc1S(=O)(=O)NCc1cccnc1,inactive
19,CC1C(=O)N2CCCc3cc(S(=O)(=O)NCc4ccc(F)cc4)cc1c32 (configuration not stated),inactive
20,Cc1ccc(Cc2nnc(SCC(=O)Nc3ccccc3C)[nH]c2=O)cc1,inactive
21,Cc1ccc(C(=O)C(C)OC(=O)Cc2n[nH]c(=O)c3ccccc23)cc1C (configuration not stated),inactive
22,COc1ccc(C(=O)N(Cc2ccccc2)c2ccc(C)cc2)cc1S(=O)(=O)N1CCOCC1,inactive
